HePTP inh – human HePTP phosphatase inhibition; P35236; recombinant HePTP phosphatase activity, OD absorbance; inhibition, % at 20 µM; 110,000 compounds, 0.64% hits; AID 521; in the data active means inhibition above about 50%;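 further: plate controls were vehicle for no effect and reference inhibitor for full effect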
DUSP1 inh – human dual specificity phosphatase 1 inhibition. P28562. recombinant MKP-1, OMFP hydrolysis fluorescence. inhibition, %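 (compounds tested at a single concentration somewhere between 10 and 100 µM)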. 65,000 compounds, 0.15% hits;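 active means inhibition above about 50%, limit read from the data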;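 further: 0% = DMSO max control wells and 100% = wells with enzyme stopped by NaOH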
Cdc25B block – human M-phase inducer phosphatase 2 inhibition; recombinant Cdc25B, OMFP fluorescence Ex485/Em525; inhibition, %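 (compounds tested at 10 µM final in the well)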; 65,000 compounds, 0.1% hits; in the data active means inhibition above about 50%
BAP1 inh – inhibitors of human BAP1 deubiquitinase | Q92560 | recombinant BAP1, Ub-AMC hydrolysis fluorescence kinetic; hits give low values | calls only at 20 µM | 72,000 compounds, 0.48% hits;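 active means activity remaining at or below 50% of control, provided the compound also passes the data quality filters; inactive means the rest, including low values that fail the filters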;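 further: 100% = DMSO wells rate and 0% = substrate alone blank rate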
Target sequence (Q92560 whole entry, looked up): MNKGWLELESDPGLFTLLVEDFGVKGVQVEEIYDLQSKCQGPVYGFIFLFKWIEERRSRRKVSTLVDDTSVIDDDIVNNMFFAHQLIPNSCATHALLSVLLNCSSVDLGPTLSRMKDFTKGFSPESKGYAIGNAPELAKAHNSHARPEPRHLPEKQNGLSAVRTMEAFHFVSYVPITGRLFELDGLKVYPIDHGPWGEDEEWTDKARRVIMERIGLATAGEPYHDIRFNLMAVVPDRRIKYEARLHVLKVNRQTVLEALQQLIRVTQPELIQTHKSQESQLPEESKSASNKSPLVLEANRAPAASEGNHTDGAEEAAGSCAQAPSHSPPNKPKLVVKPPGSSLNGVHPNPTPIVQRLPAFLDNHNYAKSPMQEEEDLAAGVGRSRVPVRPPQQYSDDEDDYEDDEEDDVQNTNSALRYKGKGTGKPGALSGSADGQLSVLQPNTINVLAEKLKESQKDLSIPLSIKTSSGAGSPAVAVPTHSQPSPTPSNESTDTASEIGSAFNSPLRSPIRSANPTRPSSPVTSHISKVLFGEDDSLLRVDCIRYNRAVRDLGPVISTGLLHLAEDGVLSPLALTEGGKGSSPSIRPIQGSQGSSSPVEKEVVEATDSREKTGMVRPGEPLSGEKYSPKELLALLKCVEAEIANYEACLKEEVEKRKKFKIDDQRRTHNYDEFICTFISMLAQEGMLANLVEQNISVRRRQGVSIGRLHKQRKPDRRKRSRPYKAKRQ
PLAP activator – activates human placental alkaline phosphatase | P05187 | purified PLAP enzyme, luminescent substrate read-out; hits give high values | activation fold at 20 µM | 96,000 compounds, 1.2% hits; in the data active means activation fold above about 2
Active calls of the source: *; i = inactive; . = no result shown; + = active, no number; ! = not confirmed by another sample. A selection: hits, their analogues and other compounds. The true share with any hit is near 1.4%.

SMILES | HePTP inh | DUSP1 inh | Cdc25B block | BAP1 inh | PLAP activator
O=C(CN1CCCCC1)n1c2c(c3ccccc31)CCCC2 | -7.6 | . | . | . | .
Cc1c(NC(=O)C(C)Sc2nnc(-c3ccccc3)o2)c(=O)n(-c2ccccc2)n1C (stereo unspecified) | 8.7 | 23.8 | -15.3 | i | 2.1*
Cc1cccnc1NCc1ccc(O)c2ncccc12 | 2.4 | 1.4 | -15.9 | i | 2.6*
O=C(O)c1ccc(Cl)c(-c2ccc(C=C3C(=O)c4ccccc4C3=O)o2)c1 | 104.1* | . | . | . | .
Cc1cc(C(=O)CSc2n[nH]c(N)n2)c(C)n1-c1cc(F)ccc1F | 10.7 | 22.9 | -7.4 | . | 2.4*
Cc1cc(C(F)(F)F)nn1CC(=O)NNC(=S)Nc1ccc(F)cc1 | . | . | . | . | 2.8*
CC(C)n1c(N2CCN(CC(=O)NCc3cccs3)CC2)nc2ccccc21 | 5.1 | 24.0 | 17.6 | i | 2*
CCOC(=O)C(=CC1=C/C(=C/N(C)C)C(=O)O1)C(=O)OCC | 80.9* | . | . | . | .
Cc1cc(NC(=O)CN2CCOCC2)c2ccccc2n1 | 4.2 | . | . | . | .
Oc1c(C(c2ccco2)N2CCN(C(c3ccccc3)c3ccccc3)CC2)sc2ncnn12 (stereo unspecified) | -3.8 | 41.7 | -4.2 | i | 2.1*
Cc1ccc(/C(N)=N/OC(=O)c2ccc(I)cc2)cc1 | 11.3 | . | . | . | .
O=C(O)c1cc(-c2cccs2)nc2ccccc12 | 92.5* | . | . | . | .
Cc1ccc(C(=O)NNC(=O)c2ccc(SCC3CCCO3)c([N+](=O)[O-])c2)cc1 (stereo unspecified) | . | . | . | . | 1.3
Cc1ccc(NC(=O)CSc2nc3c(cc2C#N)CCCCC3)cc1 | . | . | . | i | .
CN1Cc2cc(C(=O)c3cc(Cl)cc(CSc4ncccn4)c3O)cnc2NC1=O | 4.3 | 54.7* | 5.3 | i | 1
N#CC1=C(S)N=C(N)C(c2nc(-c3ccccc3)cs2)C12CCCC2 (stereo unspecified) | . | . | . | . | 2.5*
CC1CC(Nc2ccccc2)c2ccccc2N1C(=O)c1ccc(Cl)c(Cl)c1 (stereo unspecified) | 9.9 | . | . | . | .
Oc1ccc(-c2[nH]ncc2Oc2ccccc2)c(O)c1O | . | . | . | i | .
Cc1cccc(/C=C2/SC(=O)N(CN3CCCCC3)C2=O)c1 | 1.5 | . | . | . | .
[O-][n+]1onc2ncc(Br)cc21 | . | . | . | i | .
O=C(Cc1cn2ccsc2n1)Nc1nc2c(s1)CCCC2 | 6.2 | 1.3 | -4.8 | i | 2*
CC1(C)NC(=O)N(CC(O)COc2cccc(F)c2)C1=O (stereo unspecified) | 0.1 | 3.9 | -10.6 | i | 1
O=C(NCCc1ccccc1)c1c(F)cccc1Cl | 2.4 | . | . | . | .
CCOc1ccc(-c2[nH]ncc2Oc2cccc(OC)c2)c(O)c1 | -12.0 | 27.8 | 2.2 | i | 2.6*
O=C(Nc1ccc(Oc2ccc(NC(=O)C(F)(F)F)cc2)cc1)C(F)(F)F | -11.2 | . | . | . | .
SMILES | HePTP inh | DUSP1 inh | Cdc25B block | BAP1 inh | PLAP activator
O=C(O)c1cccc2c1NC(c1cccc(Cl)c1Cl)C1CC=CC21 (stereo unspecified) | 87.7* | . | . | . | .
CC(=O)Nc1ccccc1/C=C/c1ccc2c(C)cc(C)c(O)c2n1 | -3.9 | . | . | . | .
COc1cccc(NC(=S)NNC(=O)C(C)n2nc(C)c([N+](=O)[O-])c2C)c1 (stereo unspecified) | . | . | . | . | 2.1*
O=C(COc1ccc(Br)cc1)Nc1ccc2oc(-c3ccccc3F)nc2c1 | 4.6 | . | . | . | .
CCCc1cc(=O)oc2c(CN3CCCC3)c(O)c(Cl)cc12 | 2.6 | -11.0 | 4.7 | i | 2.9*
O=C1C(Cl)=C(N2CCCCC2)C(=O)C(Cl)=C1/C=C/N1CCCCC1 | 102.1* | . | . | . | .
CN1CCN(Cc2c(O)ccc3cc(-c4nc5ccccc5[nH]4)c(=O)oc23)CC1 | 0.7 | . | . | . | .
O=C1CC(c2ccco2)CC(O)=C1C=Nc1cc(Cl)ccc1O (stereo unspecified) | 7.2 | -17.2 | 3.2 | i | 2.5*
C/C(=N\Nc1nc2c(s1)CCCC2)c1ccccc1 | . | . | . | . | 2.3*
Cc1ccc(/C=C/C(=O)Nc2ccc(C)c([N+](=O)[O-])c2)o1 | 26.1 | . | . | . | .
COc1ccc(-c2nc(C#N)c(NCc3cccnc3)o2)cc1OC | . | . | . | . | 1.1
Cc1c(/C=N/NC(=O)c2cc(=O)[nH]c(=O)[nH]2)c2ccccn2c1C(=O)c1ccccc1 | . | . | . | . | 2.2*
Cc1nn(-c2ccccc2)c2sc(C(=O)O)cc12 | 6.2 | 15.8 | 102.0* | i | 1
COc1ccc2nc(NCCCNC(=O)c3cc(OC)c(OC)c(OC)c3)c(C#N)cc2c1 | 8.4 | 13.7 | -2.1 | i | 2.4*
Cc1cc(C)n2nc(C(=O)Nc3nccs3)nc2n1 | . | . | . | . | 1
COc1ccc(OC)c(/C=N/NC(=O)C(=O)Nc2ccc(OC)cc2OC)c1 | 4.0 | . | . | . | .
CC1CCCN(C(C(=O)Nc2ccc3c(c2)OCCO3)c2ccccc2)C1 (stereo unspecified) | 11.0 | -11.8 | -6.9 | i | 1.2
CCCN(CCC)S(=O)(=O)c1ccc(C(=O)Nc2nnc(-c3cc(OC)cc(OC)c3)o2)cc1 | 12.5 | 30.2 | 9.0 | . | 2*
Cc1cc(C)nc(NC2=NCC(=O)N2c2cc(Cl)cc(Cl)c2)n1 | 6.3 | -5.0 | 2.0 | i | 0.9
CC(C)c1cc(=O)oc2c3c4c(cc12)CCCN4CCC3 | 6.0 | 10.0 | -6.2 | . | 2*
CN(C)c1cc(NC(=O)CN2CCOCC2)c2ccccc2n1 | 3.7 | -3.5 | -7.3 | + | .
O=C(Nc1ccc2oc(-c3ccccc3Cl)nc2c1)c1ncn[nH]1 | -2.0 | 17.3 | -0.8 | i | 2*
C=CCOc1ccc(/C=C2/C(=O)NN(c3ccc(C(=O)OCC)cc3)C2=O)cc1OC | 60.0* | . | . | . | .
Cc1ccc(C(=O)n2c(C)nc3ccccc32)cc1C | -2.7 | . | . | . | .
N#Cc1nc(-c2cccc(Cl)c2)oc1NCc1cccnc1 | . | . | . | . | 2*
SMILES | HePTP inh | DUSP1 inh | Cdc25B block | BAP1 inh | PLAP activator
C=C(C)Cn1c(Sc2nc3ccccc3[nH]2)nc2c1c(=O)[nH]c(=O)n2C | -0.9 | -22.5 | 3.4 | i | 2.1*
O=C(c1ccccc1F)N1CCN(C2CC3CCC2C3)CC1 (stereo unspecified) | 6.2 | . | . | . | .
CCOc1ccc(OCC)c(NC(=O)C2CCCN(S(=O)(=O)c3c(C)noc3C)C2)c1 (stereo unspecified) | 1.6 | 13.3 | 5.0 | i | 1.1
CCn1c(=O)cc(SCC(=O)N2CCN(Cc3ccc4c(c3)OCO4)CC2)c2ccccc21 | 8.7 | 56.4* | -14.0 | i | 1.5
O=C1NC(=O)/C(=C\c2ccc(OCc3ccc(F)cc3)cc2)N1 | 0.7 | . | . | . | .
O=[N+]([O-])c1ccc2c(c1)C(C#Cc1ccccc1)C1CCCCC1(N1CCOCC1)O2 (stereo unspecified) | -8.0 | . | . | . | .
CC(C)NC(=O)c1sc2nc3c(c(-c4cccs4)c2c1N)CN(C)CC3 | . | . | . | . | 2*
Oc1ccc(-c2[nH]ncc2-c2ccc(Cl)cc2)c(O)c1 | -0.7 | 23.1 | 6.5 | i | 1.6
COc1cc(C2c3c(n[nH]c3C)C(=O)N2c2ccc(C)cc2)ccc1O (stereo unspecified) | 7.9 | 4.7 | -0.5 | i | 2.2*
Cc1cc(C(=O)NCc2ccco2)ccc1[N+](=O)[O-] | -12.0 | . | . | . | .
Cc1cc(N2CCCCC2)nc2ccc(NC(=O)CCC(=O)NCCC(C)C)cc12 | . | . | . | . | 2.2*
COCCCNc1oc(COc2ccc(Cl)cc2Cl)nc1C#N | 8.9 | -9.6 | 0.1 | i | 1.5
CCN(CC)C(=O)c1sc(NC(=O)c2ccc(Cl)cc2)c(C#N)c1C | -13.1 | . | . | . | .
CCOC(=O)C1CCN(Cc2ccc(Cl)c(Cl)c2)CC1 | . | . | . | . | 2*

Assay outcomes (PubChem)
